Assay outcomes deposited in PubChem by several laboratories.
Gli-Sufu block – Gli-Sufu pathway antagonism. Sufu-KO-LIGHT fibroblasts, Gli luciferase reporter luminescence. 340,000 compounds, 0.74% hits. inhibition, % at 5 µM. AID 588413;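 active = inhibition above about 55%, limit read from the data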;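 note: 0% = DMSO-treated cells and 100% = wells with medium but no cells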
Jurkat NFkB inh – lowers PMA/ionomycin-induced NF-kB signal in Jurkat cells. PMA/ionomycin-induced NF-kB luciferase reporter, luminescence. 330,000 compounds, 0.53% hits. inhibition, % at 4 µM; in the data active = inhibition above about 50%
LMP1 NFkB inh – Epstein-Barr LMP1 NF-kappaB reporter inhibition; LMP1-induced NF-kappaB luciferase reporter cells, luminescence; inhibition, % at 12.5 µM; 350,000 compounds, 0.69% hits; AID 504558; in the data active = inhibition above about 41%; inconclusive = no clear call, values can overlap the other calls;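 note: 0% = neutral control wells and 100% = reference inhibitor control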
TRPM1 prom inh – inhibitors of MITF-driven TRPM1 promoter in melanoma cells | SK-MEL-5 TRPM1 promoter luciferase, 24 h | inhibition, % at 12.5 µM | 330,000 compounds, 0.83% hits | AID 488899;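 active = mean inhibition across replicates of 60% or more, whatever share of single replicates reaches that level; inconclusive = some that reach 60%, reason not given; inactive = mean inhibition across replicates below 60%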
697 NFkB inh – lowers PMA/ionomycin-induced NF-kB signal in 697 B cells; inhibition, % at 4 µM; 697 B-cell NF-kB luciferase reporter, 16 h; 330,000 compounds, 0.33% hits; AID 435022; in the data active = inhibition above about 35%
Shn3 3UTR inh – Schnurri-3 reporter inhibition in Clone20 osteoblasts; inhibition, % at 12.5 µM; AID 588674; 360,000 compounds, 0.52% hits; Clone20 osteoblast Shn3 3'UTR firefly luciferase, 24 h;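 active = mean inhibition of at least 75% with every replicate also reaching 75%; inconclusive = mean inhibition at least 75% but some replicate below; inactive = mean inhibition below 75%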;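 note: 0% = median of neutral control wells and 100% = pilot-screen positive control compound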
* hit, by the source's call; u = inconclusive; x = no result given. In the library only some 2.3% were active in any assay of this set; here they are far more common.

SMILES | Gli-Sufu block | Jurkat NFkB inh | LMP1 NFkB inh | TRPM1 prom inh | 697 NFkB inh | Shn3 3UTR inh
O=C(COC(=O)c1cccc(S(=O)(=O)N2CCOCC2)c1)Nc1ccc(Cl)cn1 | -3 | -1 | -6 | 10 | -4 | 1
CCOC(=O)c1c(C)[nH]c(C)c1C(=O)COC(=O)c1ccc([N+](=O)[O-])s1 | 4 | -6 | -4 | 76* | 21 | -7
O=C(/C=C/Nc1ccc(F)cc1)c1cccs1 | -89 | -127 | -35 | -6 | -180 | -40
CN(CCC#N)C(=O)CSc1ncnc2sc(-c3ccccc3)cc12 | -24 | -18 | 3 | -49 | -32 | -50
Cc1ccc(NC(=O)COC(=O)COc2ccc(Cl)cc2C)c([N+](=O)[O-])c1 | -5 | 6 | -8 | -8 | 6 | -66
COc1ccc2cc(C(=O)NC3CCCCC3)c(=O)oc2c1 | 23 | x | 81* | -66 | x | -1
COc1ccc(C(=O)N2CCCC(c3ccccc3)=N2)cc1 | 21 | 15 | -2 | 10 | 25 | 3
C=CCSc1nc2ccccc2n1C(=O)/C=C/c1ccc(OC)c(OC)c1 | 12 | x | -13 | 38 | x | 98*
c1ccc(CCNc2ccnc3cc4ccccc4cc23)cc1 | 83* | x | -60 | 103* | x | 94*
CN1/C(=C\C=C(/C#N)C(=O)Nc2ccccc2F)C(C)(C)c2ccccc21 | 9 | 4 | 9 | -9 | 15 | 15
COc1cc(C=C2CN(C)C(=O)C2=O)ccc1O | x | x | -8 | x | x | -16
N=C(N)SCP(=O)(c1ccccc1)c1ccccc1 | -6 | 3 | 54* | 11 | 1 | -4
CCn1nc(C)cc1-c1nnc(Sc2ncc([N+](=O)[O-])s2)n1C | 12 | 28 | 16 | 94* | 11 | 95*
Cc1cccc(N2CCN(c3nc4ccccc4n4cnnc34)CC2)c1C | -6 | -7 | 4 | -31 | -13 | 4
CC(C)(C)c1ccc(C(=O)NCCC(=O)Nc2ccc(S(=O)(=O)Nc3nccs3)cc2)cc1 | -8 | 3 | -7 | -9 | 2 | 8
O=C(Nc1nc(-c2cccs2)cs1)c1ccc([N+](=O)[O-])o1 | 16 | 7 | -22 | 86* | -37 | -5
CCC[C@@H](CNC)NC[C@H](Cc1ccccc1)NCCCCc1ccccc1 | 18 | 11 | -12 | 94* | -22 | 49
OC[C@H]1OC(O)[C@H](O)[C@@H](O)[C@H]1O (some centres not stated) | 6 | 6 | 56* | -5 | 3 | -1
Cc1cc(N=Cc2c(O)n(-c3ccc4c(c3)OCO4)c(=O)c3ccccc23)ccn1 | 4 | 4 | -2 | 75* | -5 | 40
CN(C)c1ccc(/C=C/c2cc[n+](C)cc2)cc1 | 70* | 26 | 10 | -10 | -10 | 83
COc1ccc(O)c(/C=N/c2nc3ccccc3n2C)c1 | -7 | -2 | 90* | -16 | -8 | 9
Cc1cc(C(C)(C)C)ccc1Oc1cccc2c1S(=O)(=O)N(C1CCCC1)CC(COCc1ccccc1)O2 (configuration not stated) | -3 | x | 16 | 10 | x | 80
CC1(C)Cc2nc3oc4c(=O)n(CC(=O)Nc5ccccc5)cnc4c3cc2CO1 | -8 | -4 | -7 | 28 | 2 | -5
Cc1ccc(-c2cnc(C3CC3)o2)cc1S(=O)(=O)Nc1ccccc1 | -5 | 26 | -4 | 17 | -40 | 15
NC(=O)c1sc2nccc(Nc3ccccc3)c2c1N | -28 | -11 | 65* | -19 | 4 | -8
SMILES | Gli-Sufu block | Jurkat NFkB inh | LMP1 NFkB inh | TRPM1 prom inh | 697 NFkB inh | Shn3 3UTR inh
C=CCNc1nc(N2CCOCC2)c(C#N)c2c1CN(C)CC2 | 9 | -12 | -13 | 6 | -16 | 97*
CCCCn1c(N)c(Sc2ccc(C)cc2)c(=O)[nH]c1=O | 13 | 3 | 8 | 7 | 24 | 11
COc1cccc(S(=O)(=O)Nc2ccc(C(=O)Nc3ccncc3)cc2)c1 | 0 | -12 | 12 | 14 | -19 | 26
CN=C1SC(CC(=O)Nc2ccc(F)cc2F)C(=O)N1/N=C/c1ccc(OC(F)F)c(OC)c1 (configuration not stated) | 12 | -9 | 20 | 9 | 12 | 83*
CN(C)c1ccc(/C=C/c2cc[n+]([O-])cc2)cc1 | x | -18 | x | x | -20 | x
Cc1cc(=O)[nH]c(N/N=C/c2ccc(C)o2)n1 | -2 | 8 | 48* | 2 | 5 | -1
